Measurements published in the supplement of paper PMC6897291.
Where a name gives a salt, the structure may show the parent alone.

What was measured:
U-2932 [1] = test: growth inhibition by drug alone (1 - RLU/untreated control) (fraction); higher = stronger inhibition; settings: 177Lu-lilotomab satetraxetan 0 ug/ml
Method in brief: (§1)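 Growth inhibition was calculated from RealTime-Glo RLU against untreated no-drug wells. Values equal 1 − RLU/mean of 48 untreated no-drug wells per plate, read daily from day 3 after 1 h at 37°C. RIVA and U-2932 cells, with or without 18 h pretreatment by a radiolabelled anti-CD37 antibody conjugate (~600 MBq/mg; 0.5 µg/ml RIVA, 1 µg/ml U-2932), were washed and plated at 3,000 cells/well on compound-printed plates at 10/100 nM (RIVA) or 10/1,000 nM (U-2932).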

U-2932 [2] = test: growth inhibition by drug plus 177Lu-lilotomab satetraxetan (1 - RLU/untreated control) (fraction); higher = stronger inhibition; settings: 177Lu-lilotomab satetraxetan 1 ug/ml
Method in brief: as §1

RIVA [3] = test: as above; settings: 177Lu-lilotomab satetraxetan 0.5 ug/ml
Method in brief: as §1

RIVA [4] = test: growth inhibition by drug alone (1 - RLU/untreated control) (fraction); higher = stronger inhibition; settings: 177Lu-lilotomab satetraxetan 0 ug/ml
Method in brief: as §1

Structure (SMILES)	growth inhibition by drug alone (U-2932 [1]; 10 nM, time (day): 3)	growth inhibition by drug alone (U-2932 [1]; 10 nM, time (day): 4)	growth inhibition by drug alone (U-2932 [1]; 10 nM, time (day): 5)	growth inhibition by drug alone (U-2932 [1]; 10 nM, time (day): 6)	growth inhibition by drug alone (U-2932 [1]; 1000 nM, time (day): 3)	growth inhibition by drug alone (U-2932 [1]; 1000 nM, time (day): 4)	growth inhibition by drug alone (U-2932 [1]; 1000 nM, time (day): 5)	growth inhibition by drug alone (U-2932 [1]; 1000 nM, time (day): 6)	growth inhibition by drug plus 177Lu-lilotomab satetraxetan (U-2932 [2]; 10 nM, time (day): 3)	growth inhibition by drug plus 177Lu-lilotomab satetraxetan (U-2932 [2]; 10 nM, time (day): 4)	growth inhibition by drug plus 177Lu-lilotomab satetraxetan (U-2932 [2]; 10 nM, time (day): 5)	growth inhibition by drug plus 177Lu-lilotomab satetraxetan (U-2932 [2]; 10 nM, time (day): 6)	growth inhibition by drug plus 177Lu-lilotomab satetraxetan (U-2932 [2]; 1000 nM, time (day): 3)	growth inhibition by drug plus 177Lu-lilotomab satetraxetan (U-2932 [2]; 1000 nM, time (day): 4)	growth inhibition by drug plus 177Lu-lilotomab satetraxetan (U-2932 [2]; 1000 nM, time (day): 5)	growth inhibition by drug plus 177Lu-lilotomab satetraxetan (U-2932 [2]; 1000 nM, time (day): 6)	growth inhibition by drug plus 177Lu-lilotomab satetraxetan (RIVA [3]; 10 nM, time (day): 3)	growth inhibition by drug plus 177Lu-lilotomab satetraxetan (RIVA [3]; 10 nM, time (day): 4)	growth inhibition by drug plus 177Lu-lilotomab satetraxetan (RIVA [3]; 10 nM, time (day): 5)	growth inhibition by drug plus 177Lu-lilotomab satetraxetan (RIVA [3]; 10 nM, time (day): 6)	growth inhibition by drug plus 177Lu-lilotomab satetraxetan (RIVA [3]; 100 nM, time (day): 3)	growth inhibition by drug plus 177Lu-lilotomab satetraxetan (RIVA [3]; 100 nM, time (day): 4)	growth inhibition by drug plus 177Lu-lilotomab satetraxetan (RIVA [3]; 100 nM, time (day): 5)	growth inhibition by drug plus 177Lu-lilotomab satetraxetan (RIVA [3]; 100 nM, time (day): 6)	growth inhibition by drug alone (RIVA [4]; 10 nM, time (day): 3)	growth inhibition by drug alone (RIVA [4]; 10 nM, time (day): 4)	growth inhibition by drug alone (RIVA [4]; 10 nM, time (day): 5)	growth inhibition by drug alone (RIVA [4]; 10 nM, time (day): 6)	growth inhibition by drug alone (RIVA [4]; 100 nM, time (day): 3)	growth inhibition by drug alone (RIVA [4]; 100 nM, time (day): 4)	growth inhibition by drug alone (RIVA [4]; 100 nM, time (day): 5)	growth inhibition by drug alone (RIVA [4]; 100 nM, time (day): 6)
C=CCc1cccc(/C=N/NC(=O)CN2CCN(Cc3ccccc3)CC2)c1O	0.126	0.104	0.0863	0.00412	0.161	0.136	0.0263	-0.0573	0.0573	0.108	0.173	0.215	0.15	0.163	0.17	0.249	0.608	0.648	0.666	0.668	0.392	0.492	0.488	0.509								
O=C(NC1CCNCC1)c1n[nH]cc1NC(=O)c1c(Cl)cccc1Cl	0.0998	0.0607	0.0482	0.00372	0.953	0.964	0.972	0.975	0.0507	0.0657	0.0758	0.0972	0.947	0.964	0.971	0.977	0.495	0.577	0.593	0.579	0.503	0.57	0.566	0.533								
Cn1c(=O)c(F)c(Nc2ccc(I)cc2F)c2c(=O)n(C[C@@H](O)CO)cnc21	0.14	0.135	0.0576	-0.0158	0.131	0.169	0.099	0.12	0.103	0.169	0.176	0.21	0.189	0.254	0.249	0.347	0.522	0.484	0.489	0.487	0.579	0.588	0.55	0.496								
COC(=O)C1=C(C)NC(C)=C(C(=O)OCCCN2CCC(c3ccccc3)(c3ccccc3)CC2)[C@H]1c1cccc([N+](=O)[O-])c1 [S-(+)-Niguldipine hydrochloride]	0.0443	0.0164	-0.0556	-0.116	0.105	0.109	0.032	0.0169	-0.0121	0.0306	0.0867	0.111	0.113	0.151	0.317	0.268	0.569	0.592	0.608	0.623	0.527	0.552	0.566	0.562	0.00175	-0.0387	-0.0555	-0.128	-0.336	-0.283	-0.288	-0.329
Nc1ccc(C(=O)Nc2cccc(-c3nc(N4CCOCC4)c4oc5ncccc5c4n3)c2)cn1	0.123	0.0927	0.0179	-0.0139	0.195	0.203	0.118	0.206	0.00496	0.0368	0.0937	0.133	0.163	0.259	0.223	0.329	0.467	0.548	0.558	0.579	0.541	0.566	0.558	0.533								
C[C@H](NC(=O)Cc1cc(F)cc(F)c1)C(=O)N[C@H](C(=O)OC(C)(C)C)c1ccccc1	-0.0234	-0.0325	-0.047	-0.000319	-0.0711	-0.073	-0.0673	-0.0373	-0.0297	0.0223	0.0667	0.147	-0.025	0.0181	0.0285	0.158	0.498	0.535	0.549	0.545	0.341	0.426	0.437	0.445	-0.112	-0.175	-0.192	-0.264	-0.299	-0.293	-0.297	-0.351
Cc1ccc(NC(=O)c2cccc(C(C)(C)C#N)c2)cc1Nc1ccc2ncn(C)c(=O)c2c1	0.0487	0.00122	-0.0179	-0.0294	0.157	0.159	0.087	0.137	0.00759	0.0624	0.11	0.17	0.173	0.189	0.164	0.263	0.556	0.622	0.643	0.651	0.432	0.547	0.564	0.563								
O=C1NC(=O)/C(=C\c2cccc(C(F)(F)F)c2)S1	-0.0629	-0.0752	-0.145	-0.158	-0.0663	-0.0763	-0.118	-0.219	-0.0851	-0.0351	0.0122	0.101	-0.0652	-0.0183	0.0099	0.134																
CCc1cc(-c2n[nH]c(C)c2-c2ccc3c(c2)OCCO3)c(O)cc1O	0.113	0.047	-0.0381	-0.212	0.0202	-0.0494	-0.116	-0.126	0.0102	0.053	0.0491	0.0788	0.0475	0.0422	0.0841	0.183	0.478	0.547	0.565	0.581	0.363	0.462	0.473	0.48	-0.0752	-0.183	-0.489	-0.797	-0.563	-0.433	-0.46	-0.629
CN(C)C/C=C/C(=O)Nc1cc2c(Nc3ccc(F)c(Cl)c3)ncnc2cc1O[C@H]1CCOC1 [Afatinib (BIBW2992)]	0.0755	0.0672	0.0124	-0.039	0.0101	0.0989	0.0569	0.0902	0.0397	0.0532	0.0798	0.0941	-0.123	0.0652	0.0526	0.121	0.437	0.523	0.544	0.558	0.389	0.492	0.493	0.456								
